Laboratory results reported in PubChem BioAssay (NCATS).
Results filed as inconclusive are left out. Where a call stands in place of a potency, no number is given. Active and inactive are the calls of the source. The call rests on the fitted dose curve; in most records, active means well fitted cell-killing curve with a large enough effect; inconclusive means small, poorly fitted or top-dose-only effect, or effect the other way; inactive means flat fitted curve, though single readings scatter.

What follows are molecules tested on CAOV3 (assay: Primary qHTS to identify gynecologic anti-cancer compounds using libraries of approved drugs and bioactive compounds (AID 1345084; further: nearly all actives have a fitted effect of over 55% in size)). Details: Gynecologic cancer cell panel viability, ATPlite luminescence, 48 h; series mostly up to 57.5 µM.
Excerpt: National Center for Advancing Translational Sciences [NCATS] Assay Overview: Chemotherapeutic drug responses vary from cancer to cancer and from patient to patient. These variations could be caused by a number of factors including patient genomic background, tumor mutations, tumor heterogeneity, and aspects of drug treatment. Chemotherapeutic drug resistance is also a common issue and can lead to ineffective treatment and patient death. Here we have profiled the cell killing effects of thousands of compounds to characterize the responses in three gynecological cancers, identify cancer-selective compounds, and understand the diversity of responses to these compounds from pan-cancer suppressors to single cell line selective compounds. In this assay, we screened a 7,914 compound drug library that included approved drug and bioactive compounds in six ovarian, three cervical, and […] placental cancer cell lines using the ATPlite assay for cell viability. […] The cervical cancer cell lines included HeLa, Ca Ski, and C-33 A. The placental cancer cell lines included JEG-3. HEK 293T cells were used as the control cell line to determine the selectivity index. ATPlite is a luminescence based assay reliant on the conversion of a luciferase substrate to light in the presence of ATP. As a cytotoxic compound will suppress growth and decrease the number of cells, the concentration of ATP will decrease, and less light signal will be detected in the well.
Assay Protocol Summary: 1,000 cells in 4 uL of media were dispensed into white, solid bottom 1536-well plates using a Multidrop Combi (Thermo Scientific). The Assay plates were incubated for 16 hours at 37 C with 5% CO2 in assay plates, followed by the addition of 23 nL of DMSO or drug dissolved in DMSO. Each compound was assayed in five concentrations (0.092, 0.46, 2.3, 11.5, and 57.5 uM), using the automated Wako 1536 Pin Tool workstation and incubated at 37 C with 5% CO2 48 hours. 4 uL of ATPlite, the ATP monitoring reagent, was then added to the each well of the assay plates using the Multidrop Combi reagent dispenser followed by incubation for 15 minutes at room temperature. The resulting luminescence was measured using the ViewLux plate reader.
Potency means the concentration at half of the fitted maximal effect.

Structure (SMILES)	Potency
Cc1cn([C@@H]2O[C@H](CO)[C@@H](O)[C@H]2F)c(=O)[nH]c1=O	inactive
FC(F)(F)c1ccc(Nc2nc3ccc(Oc4ccnc(-c5ncc(C(F)(F)F)[nH]5)c4)cc3[nH]2)cc1	inactive
CCCCOc1ccc(C(=O)Nc2ccc(F)cc2F)cc1	inactive
Cc1cnc(Nc2ccc(CN3CCOCC3)cc2)nc1Nc1cccc(S(=O)(=O)NC(C)(C)C)c1	7.94 µM (active)
CS(=O)(=O)N1CCc2c(-c3cnc(N)nc3)nc(N3CCOCC3)nc21	inactive
Oc1ccc([C@@H]2Oc3ccc(O)cc3[C@@H]3CCC[C@@H]32)cc1	inactive
N[C@H]1CN(c2c(F)cc3c(=O)c(C(=O)O)cn(C4C[C@@H]4F)c3c2Cl)CC12CC2 (stereo partly drawn)	inactive
Nc1ccn(C2CO[C@H](CO)O2)c(=O)n1 (stereo partly drawn)	inactive
C=CC(=O)Nc1ccc2ncnc(Nc3ccc(OCc4cccc(F)c4)c(Cl)c3)c2c1	35.5 µM (active)
C[N+]1(C)[C@@H]2C[C@@H](OC(=O)C(O)(c3cccs3)c3cccs3)C[C@H]1[C@@H]1O[C@@H]12	inactive
CCOC(=O)[C@@H](N)Cc1ccc(-c2cc(O[C@H](c3ccc(Cl)cc3-n3ccc(C)n3)C(F)(F)F)nc(N)n2)cc1	inactive
O=C(Nc1ccc(Oc2ccnc3[nH]ccc23)c(F)c1)c1cccn(-c2ccc(F)cc2)c1=O	inactive
CN(C)CC(=O)N1CCC(c2ccc(NC(=O)c3ncc(C#N)[nH]3)c(C3=CCCCC3)c2)CC1	inactive
O=C(Nc1cc2cc[nH]c2cn1)c1ccccc1	1.78 µM (active)
CC(C)n1cnc2c(NCCc3ccc(O)cc3)nc(-c3csc4ccccc34)nc21	inactive
c1ccc2c(Oc3nc(Nc4ccc(N5CCOCC5)cc4)c4ncn(C5CCCCC5)c4n3)cccc2c1	inactive
O=C(O)c1ccc(Nc2ncc3c(n2)-c2ccc(Cl)cc2C(c2c(F)cccc2F)=NC3)cc1	inactive

Structure (SMILES)	Potency
CC1=C(C(=O)Nc2cc3cn[nH]c3cc2F)C(c2ccc(Cl)cc2F)N=C(c2ccnc(Cl)c2)N1 (stereo not drawn)	inactive
CN1CCc2c(c3ccccc3n2Cc2ccc(C(=O)NO)cc2)C1	inactive
c1cncc(CN2CCC(n3ncc4c(N5CCOCC5)nc(-c5ccc6[nH]ccc6c5)nc43)CC2)c1	28.2 µM (active)
CCn1c(=O)c2c(nc(C=Cc3ccc(OC)c(OC)c3)n2C)n(CC)c1=O	inactive
CC(O)(C#Cc1ccc2c(c1)N(c1nc(N)ncc1Cl)CC2)c1nccs1 (stereo not drawn)	inactive
C[C@H]1[C@@H](OC(=O)CCC(=O)O)O[C@@H]2O[C@@]3(C)CC[C@@H]4[C@H](C)CC[C@@H]1[C@@]24OO3	inactive
CC1(C)O[C@@H]2C[C@H]3[C@@H]4CCC5=CC(=O)C=C[C@]5(C)[C@@H]4[C@@H](O)C[C@]3(C)[C@]2(C(=O)CO)O1	inactive
Cc1coc2c1C(=O)C(=O)c1c-2ccc2c(C)cccc12	inactive
Cc1ccccc1C(=O)Nc1ccc(C(=O)N2CCCC(O)c3cc(Cl)ccc32)c(C)c1 (stereo not drawn)	inactive
CC(C)C[C@H](NC(=O)[C@@H](NC(=O)c1cccc(-c2ccccc2)n1)[C@@H](C)O)B(O)O	0.282 µM (active)
COc1ccc(S(=O)(=O)Nc2cccnc2Nc2ccc(O)cc2)cc1	inactive
Cn1cnc2c(F)c(Nc3ccc(Br)cc3F)c(C(=O)NOCCO)cc21	inactive
CCN(CC)Cc1ccc2cc(COC(=O)Nc3ccc(C(=O)NO)cc3)ccc2c1	7.94 µM (active)
CCC[C@H]1C[C@H](C(=O)N[C@@H]([C@@H]2O[C@@H](SC)[C@@H](O)[C@@H](O)[C@@H]2O)[C@H](C)Cl)N(C)C1	inactive
C[C@H](O)[C@@H]1C(=O)N2C(C(=O)O)=C(S[C@@H]3CN[C@H](CNS(N)(=O)=O)C3)[C@@H](C)[C@@H]12	inactive
Cc1ccc(-n2[nH]c(C)c(N=Nc3cccc(-c4cccc(C(=O)O)c4)c3O)c2=O)cc1C	inactive
